Measured values taken from publication PMC10726135, “HNF4α isoforms regulate the circadian balance between carbohydrate and lipid metabolism in the liver”.
Whole data set: some 18,000 sequences, median “log2 normalized intensity” near 0.39, cut for the highest 2% near 6.6. The full list was thinned out, with the highest values kept by preference.

The sequences below were run against T1, HNF4alpha2 (COS-7 nuclear extract) (Homo sapiens, UniProt P41235 1-474) (assay: protein-binding microarray; COS-7 nuclear extract on double-stranded Agilent 4x180k PBM; binding buffer, salt, pH and temperature not given in the material; high values mean tight binding). Conditions: chain copies: 2; label: 3' end of strand 1 on the slide; dsDNA, one strand shown.
T1 sequence: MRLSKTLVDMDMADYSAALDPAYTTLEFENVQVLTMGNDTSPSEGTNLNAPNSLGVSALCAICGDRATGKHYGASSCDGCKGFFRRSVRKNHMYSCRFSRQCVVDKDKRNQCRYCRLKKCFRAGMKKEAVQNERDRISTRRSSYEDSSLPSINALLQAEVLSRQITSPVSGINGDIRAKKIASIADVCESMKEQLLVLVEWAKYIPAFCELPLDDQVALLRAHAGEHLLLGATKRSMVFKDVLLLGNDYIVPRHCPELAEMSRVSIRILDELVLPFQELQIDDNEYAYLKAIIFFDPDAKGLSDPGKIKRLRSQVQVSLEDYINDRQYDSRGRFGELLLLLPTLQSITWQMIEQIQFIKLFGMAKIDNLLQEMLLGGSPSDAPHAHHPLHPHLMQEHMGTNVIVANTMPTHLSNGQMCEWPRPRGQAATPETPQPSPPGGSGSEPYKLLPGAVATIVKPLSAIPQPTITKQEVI
Method in brief: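 Binding signal was defined as the normalized, background-corrected gProcessedSignal reported by Agilent software. It came from nuclear extracts of COS-7 cells transiently transfected with a human HNF4α isoform expression vector, applied to a custom Agilent SurePrint G3 4x180k array. That array held ~44,000 test sequences in quadruplicate as double-stranded ~60-nt oligonucleotides, and bound HNF4α was imaged at 2-µm resolution on an Agilent G2565CA scanner.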

| Sequence | binding signal [log2 normalized intensity] |
| --- | --- |
| ATACCCATTCACATGACCTTTGTCCGTTCCGCCTAGGGAGATTAGAGTATCGGTCGA | 7.01 |
| ATTTATCAAGATGAACTTTGACCCACCTACGCCTAGGGAGATTAGAGTATCGGTCGA | 8.26 |
| TCAGATGAGACTTTGGACTTTTGAACTAAGGCCTAGGGAGATTAGAGTATCGGTCGA | 6.42 |
| ATACAGAATCAATGCCTGATTCCAAAGTCCGCCTAGGGAGATTAGAGTATCGGTCGA | 5.95 |
| TCAGCCCACAGGTCAATCCAGGTTGCTGCCGCCTAGGGAGATTAGAGTATCGGTCGA | -0.646 |
| ATCTTCCTCCCCCCTTGGCTACATGTTTGTGCCTAGGGAGATTAGAGTATCGGTCGA | 3.7 |
| CTTGGCTGTGTCCCTTGACCAAAGGTCACTGCCTAGGGAGATTAGAGTATCGGTCGA | 6.77 |
| CACTCTGGTGCCCTCTGAGTGTTTGACCTTGCCTAGGGAGATTAGAGTATCGGTCGA | 5.15 |
| ATTCTTTGCCATGACCTTTGAAGCCCAGAAGCCTAGGGAGATTAGAGTATCGGTCGA | 4.66 |
| CCAAAGTCCAAAGTCCAGTCTTATCTGAGAGCCTAGGGAGATTAGAGTATCGGTCGA | 7.12 |
| ACAGCTAGTCTAGACTTTGCTTTCTTGGAGGCCTAGGGAGATTAGAGTATCGGTCGA | 1.24 |
| GGGCTGAGGATGAGGACTTTGGTCTTATTAGCCTAGGGAGATTAGAGTATCGGTCGA | 3.74 |
| TGGATGGGGGAGGGGACTTCGCTGGAGGTGGCCTAGGGAGATTAGAGTATCGGTCGA | -0.382 |
| AACAAAAAGGGCAAAGGTCAGCTCATTCCCGCCTAGGGAGATTAGAGTATCGGTCGA | 6.63 |
| GGAGGACTTTGGAATGGCAGTGCTTGTCCAGCCTAGGGAGATTAGAGTATCGGTCGA | 1.83 |
| ACACTTGCCCTTTGCCCTCACTGGTAGAAGGCCTAGGGAGATTAGAGTATCGGTCGA | 5.09 |
| TCCTCCAAAACCCAGTTCATAGGTCAATTCGCCTAGGGAGATTAGAGTATCGGTCGA | 4.02 |
| CACATTCCTAGACCTTTGACCTTTATACCTGCCTAGGGAGATTAGAGTATCGGTCGA | 7.82 |
| TAGGTTATCTTTGGAGAATGCCTTTTGTGTGCCTAGGGAGATTAGAGTATCGGTCGA | 2.15 |
| ATGACCTTTACCCCCATTTGGTAATGGGCCGCCTAGGGAGATTAGAGTATCGGTCGA | 4.83 |
| GGACTTCGCTCCGCCGCTAGGTGGCGGGCTGCCTAGGGAGATTAGAGTATCGGTCGA | 1.42 |
| CAAGAGTGACCTTTGCTCCAGTTCCCAATAGCCTAGGGAGATTAGAGTATCGGTCGA | 6 |

| Sequence | binding signal [log2 normalized intensity] |
| --- | --- |
| AAGCACATACTTCTTCCTGTTTGACCTTCGGCCTAGGGAGATTAGAGTATCGGTCGA | 5.02 |
| GGGCAGCAAACCTACCTGAACTTTGCCCCAGCCTAGGGAGATTAGAGTATCGGTCGA | 7.99 |
| AGTCCAAAGGTCAGCCGGGGAAGGTGCAGGGCCTAGGGAGATTAGAGTATCGGTCGA | 5 |
| ACCAGACTACCTCTTTAGGCTGGACTCTGAGCCTAGGGAGATTAGAGTATCGGTCGA | 3.96 |
| GGCCAGATAAAGCAGGTTGTACCTTGACCCGCCTAGGGAGATTAGAGTATCGGTCGA | 8.92 |
| TTCAATTTTTTTGTTGTTATCCATTTAAAAGCCTAGGGAGATTAGAGTATCGGTCGA | 1.04 |
| GGATGCCCTTTGACCTCTGCTTCCTGCTACGCCTAGGGAGATTAGAGTATCGGTCGA | 5.58 |
| CTTGACGCTAACTTCCAGATCAAAGGACATGCCTAGGGAGATTAGAGTATCGGTCGA | 0.608 |
| GGAAGTCCAGCATTCTTTTCCCCATACCAGGCCTAGGGAGATTAGAGTATCGGTCGA | 1.33 |
| TATACCTGTACACTTACAAGTGTACAAAGGGCCTAGGGAGATTAGAGTATCGGTCGA | 2.65 |
| CAAACAGCTTAGGGTTCAAACTCCAGCTCTGCCTAGGGAGATTAGAGTATCGGTCGA | 3.29 |
| GTGGTCCTAAGACTGACCTTTGATCATTTGGCCTAGGGAGATTAGAGTATCGGTCGA | 8.56 |
| CTGCCTTAGTCCCAGTATGGTCTCAGTAATGCCTAGGGAGATTAGAGTATCGGTCGA | -0.127 |
| CTGACCTCAAGTGACCTTTGACCTCTGGCCGCCTAGGGAGATTAGAGTATCGGTCGA | 11 |
| AGATCAGATGGGGTGAACTTTGGACCACATGCCTAGGGAGATTAGAGTATCGGTCGA | 7.41 |
| CCCGCAGTGAGGGACAAGGCTGTCCCCCATGCCTAGGGAGATTAGAGTATCGGTCGA | 1.6 |
| CCCAGGGACTTTGGCCTTACTTGGCCTGTTGCCTAGGGAGATTAGAGTATCGGTCGA | 2.62 |
| CCCAGGTACGGAGGACAGCCACCCGTGCTTGCCTAGGGAGATTAGAGTATCGGTCGA | -0.928 |
| AGGGATTGTTTAGGTACAAAGTCCATTGGAGCCTAGGGAGATTAGAGTATCGGTCGA | 7.7 |
| CCTCGCCTATGGTATGTATGGAATGTCACTGCCTAGGGAGATTAGAGTATCGGTCGA | 1.63 |
| TATGTGGTGGAATGGAAAGAATATGAACTTGCCTAGGGAGATTAGAGTATCGGTCGA | 1.66 |
| CTAAAAACATTGTGGAGCTCATGTAAGGTCGCCTAGGGAGATTAGAGTATCGGTCGA | 1.62 |

| Sequence | binding signal [log2 normalized intensity] |
| --- | --- |
| GGCCCATTTTCCCATGGTCTGTAGAAGGCGGCCTAGGGAGATTAGAGTATCGGTCGA | 0.306 |
| ACTTCTTTGTGATGTGTGGATTCAGCTCACGCCTAGGGAGATTAGAGTATCGGTCGA | 1.29 |
| TCATTTTACAGATAAGGAAACCAAGGTCCAGCCTAGGGAGATTAGAGTATCGGTCGA | 1.45 |
| CACCTTTTTTGGCCTTTACCCCTTGAGTTTGCCTAGGGAGATTAGAGTATCGGTCGA | 3.93 |
| TGCCTTTGATCAGGGACCTTTGTTCCTTTAGCCTAGGGAGATTAGAGTATCGGTCGA | 4.43 |
| CCTGACCCCCAGTGGAATGTGCCCTTTGACGCCTAGGGAGATTAGAGTATCGGTCGA | 4.95 |
| TCACCATATCCCTGAGAGGCCAGTTTGACCGCCTAGGGAGATTAGAGTATCGGTCGA | 2.83 |
| AGCAATTCAAATTCTTTGCCATGACCTTTGGCCTAGGGAGATTAGAGTATCGGTCGA | 5.51 |
| GTACTTTGTACATGGGAATAGACATTCCAGGCCTAGGGAGATTAGAGTATCGGTCGA | 2.04 |
| CATGCTCTTGGAATGTTGAACCTTTCTTTGGCCTAGGGAGATTAGAGTATCGGTCGA | 2.64 |
| TGAGCAGGCAGTGTCACAGAAATCATGTAGGCCTAGGGAGATTAGAGTATCGGTCGA | 0.722 |
| AGTCTTGAGTCCCAAAGTCCAAAGGCAGTCGCCTAGGGAGATTAGAGTATCGGTCGA | 2.83 |
| GTCCAAAGGTCAGCAAGCCTGGAGTTCTGAGCCTAGGGAGATTAGAGTATCGGTCGA | 4.22 |
| CTGAGCCTCAGAACCATTTGTGAGGATGGGGCCTAGGGAGATTAGAGTATCGGTCGA | -0.528 |
| GTGGTCCTAAAATTGACCTTTGATCACTCAGCCTAGGGAGATTAGAGTATCGGTCGA | 9.68 |
| GTCTGACCAACCTGTCCAAAGGTCATCTGTGCCTAGGGAGATTAGAGTATCGGTCGA | 7.04 |
| TGCCCTGGACATATTTGTCTTCCTATCTCCGCCTAGGGAGATTAGAGTATCGGTCGA | 0.887 |
| GGGTCATGCTGGTCTCCTTGCCCCACCCCCGCCTAGGGAGATTAGAGTATCGGTCGA | 5.55 |
| CCATGACCTTTGTACTAATGATTTGTAAATGCCTAGGGAGATTAGAGTATCGGTCGA | 5.25 |
| TTGCACCAGTTTCTCAACAGACCCCTGAATGCCTAGGGAGATTAGAGTATCGGTCGA | 2.27 |
| TTGGACTTTGTACATTCCAAATACGATAATGCCTAGGGAGATTAGAGTATCGGTCGA | 5.36 |
| TTTGGCCCCCAGAGCCCCGTGTCTCCCTACGCCTAGGGAGATTAGAGTATCGGTCGA | 4.6 |

| Sequence | binding signal [log2 normalized intensity] |
| --- | --- |
| AATTGACCTTTGATCACTCATGGGCAAGATGCCTAGGGAGATTAGAGTATCGGTCGA | 5.65 |
| TTGCCCTTCTTGGATGCCCTTCCCTAACCCGCCTAGGGAGATTAGAGTATCGGTCGA | 2.66 |
| CTCACAGAGTGGAGTCTTCCGTTTGATAGAGCCTAGGGAGATTAGAGTATCGGTCGA | -0.436 |
| ATATCCCTGAGAGGCCAGTTTGACCTTTGCGCCTAGGGAGATTAGAGTATCGGTCGA | 8.38 |
| CACACACACACACATTGCAGTATGCCCCCCGCCTAGGGAGATTAGAGTATCGGTCGA | 5.1 |
| GAATGCAACCACACCAACATGGACTTTGTCGCCTAGGGAGATTAGAGTATCGGTCGA | 6.09 |
| CTTTCTCCTCCCCTCCCCTCCCCCCACTCAGCCTAGGGAGATTAGAGTATCGGTCGA | 6.94 |
| ATTGACAAAGACCAGTGCTCTTTCTTCTCTGCCTAGGGAGATTAGAGTATCGGTCGA | -0.734 |
| AAAGACTTGCTCATTGATGAGTGACCTTTGGCCTAGGGAGATTAGAGTATCGGTCGA | 6.15 |
| CTGGGCCCTGCCTGACCTGCCCTTTGTCCCGCCTAGGGAGATTAGAGTATCGGTCGA | 6.28 |
| TTCTTCTGGTTCTGCAAGGCAACTGACCTTGCCTAGGGAGATTAGAGTATCGGTCGA | 3.64 |
| GGGTGGTGGTTACCGGCAGAGGCTGCAGAGGCCTAGGGAGATTAGAGTATCGGTCGA | 0.249 |
| CCTCCTGCCCTATGTCCTCCAGCTCTTGGGGCCTAGGGAGATTAGAGTATCGGTCGA | 1.53 |
| TCTCGGTCAAACCTTTGACCCTTTATAATCGCCTAGGGAGATTAGAGTATCGGTCGA | 5.95 |
| AAGGTTGGTTTTTGGAGACAGGAGTAGTCAGCCTAGGGAGATTAGAGTATCGGTCGA | 1.3 |
| GCAAAGGTCAGCTCATTCCCTAGGGCTCGGGCCTAGGGAGATTAGAGTATCGGTCGA | -0.876 |
| CTGCTTTTGGAATTTGACCTCATTTGCTCCGCCTAGGGAGATTAGAGTATCGGTCGA | 5.7 |
| CCCTTTGACCTCTGCTTCCTGCTACAGAGCGCCTAGGGAGATTAGAGTATCGGTCGA | 1.87 |
| AATGATTGCATAATCTGGCTCCAAAGTCTAGCCTAGGGAGATTAGAGTATCGGTCGA | 2.2 |
